Values joined by “and” are separate entries in the source; they are usually repeats but may differ in a detail not shown here. Equal entries are not always repeated. Results filed as inconclusive are left out. For some assays here: Entries with a potency or affinity are not part of this list. Where a structure was tested more than once in an assay, its records may differ in their call. Active and inactive are the calls of the source. Cut-off read from the data, not from the text of the source, unless noted: active = inhibition above about 80%; inactive = the rest.

Assay [1] in a line: liver-stage malaria parasite growth inhibition, primary screen, cell-based, HepG2, luciferase luminescence, HepG2 viability (AID 624349; in the data active = parasite load remaining mostly below about 12%, no sharp cut-off; inactive = mostly above about 10%;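 note: 100% = mean of DMSO negative control wells on the same plate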). The note with it: P. berghei liver stage in HepG2, luciferase luminescence, concentration not given here; parasite load remaining: stronger effect = lower value; viability: measured here: HepG2 viability without parasites.
For assay [2], the target named is 6-phosphogluconate dehydrogenase, decarboxylating (Homo sapiens) (UniProt P52209). Kind of assay: 6PGD enzyme inhibitors, primary screen, biochemical, human, recombinant enzyme, NADPH absorbance (AID 1159550;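 active = at least 20% inhibition of 6-phosphogluconate dehydrogenase activity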). The note with it: recombinant 6PGD, NADPH absorbance 341 nm; at 10 µM; stronger effect = higher value.
Assay [3] can be described thus: growth inhibition of DIPG glioma cells, dose response, cell-based, JHH-DIPG-1, MIPE4.0, CellTiter-Glo, qHTS (AID 1347062; cut-off not given, nearly all actives have AC50 up to about 27 µM;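 for AC50: cells exposed to compound for two days before readout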). The note with it: JHH-DIPG-1 viability, CellTiter-Glo ATP luminescence. For orientation: Cellular ATP, detected with luciferase, serves as a proxy for viable cell number.
Assay [4] can be described thus: sensitizers of A549 cells to miR-34 induction, primary screen, imaging, A549 dox-inducible miR-34, nuclei and caspase counts (AID 1347080;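 active = compounds whose cell count with miR-34 switched on is under 0.7 times the count with it off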). The note with it: A549 miR-34 inducible, Hoechst nuclei count, 48 h.
Assay [5] deals with NAD(+) hydrolase SARM1 (Homo sapiens) (UniProt Q6SZW1). As to the kind of experiment: SARM1 TIR NADase inhibitors, cell lysate, NAD-Glo luminescence (AID 1508614;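 active = compound whose remaining NAD level is above about 45 nM, limit read from the data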;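 note: higher remaining NAD means stronger inhibition of SARM1 NADase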). The note with it: SAM-TIR HEK293T lysate NADase, at 1 µM, stronger effect = higher value.
Assay [6] concerns the target Mitogen-activated protein kinase 7 (Homo sapiens) (UniProt Q13164). Kind of assay: ERK5 transactivation activators in reporter cells, primary screen, cell-based, HTS (AID 1508626;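 active = luciferase signal above three times the same-plate solvent-only control wells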;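 note: luciferase driven by Gal4-ERK5 fusion binding five Gal4 sites before minimal TATA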). The note with it: HeLa Gal4-ERK5 transactivation, 18 h, at 5 µM, stronger effect = higher value.
A short description of assay [7]: viability rescue of complex I mutant cybrids, primary screen, cell-based, galactose medium, ATP luminescence (AID 1645843;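 active = z-score of at least 1.8 in each of two replicates, scored against plate mean and spread of sample wells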;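 note: positive z means more ATP and so rescue of galactose-driven cybrid death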). The note with it: complex I mutant cybrid cells, 72 h, stronger effect = higher value.
A short description of assay [8]: LFS_MB_P medulloblastoma growth inhibition, cell-based, chromothripsis tumors, cisplatin or BGB combos (AID 1671449).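 Note: cells exposed for 96 hours; 0% = vehicle DMSO and 100% = killing by high DMSO.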 The note with it: LFS_MB_P medulloblastoma cells.
Assay [9] can be described thus: HDN33 neuroblastoma growth inhibition, cell-based, chromothripsis tumors, cisplatin or BGB combos (AID 1671450).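 Note: cells exposed to compound for four days; 0% = vehicle DMSO and 100% = cell killing by high DMSO.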 The note with it: HDN33 neuroblastoma cells, stronger effect = higher value.
Assay [10] in a line: ICB984 medulloblastoma cell growth inhibition, synergistic combos for chromothripsis tumors, cisplatin or BGB combos (AID 1671451; call rule not given here;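 note: cells exposed for 96 hours before readout; 0% = vehicle DMSO and 100% = killing by high DMSO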). The note with it: ICB984 medulloblastoma cells, drug combinations, stronger effect = higher value.
The nature of assay [11]: HTB85 osteosarcoma cell growth inhibition, synergistic combos for chromothripsis tumors, BGB or cisplatin IC20 combos (AID 1671453).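 Note: cells exposed for 96 hours before readout; 0% = vehicle DMSO and 100% = high DMSO killing control.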 The note with it: HTB85 osteosarcoma cells, drug combinations, stronger effect = higher value.
Assay [12] can be described thus: polyglutamine-triggered caspase-3 activation inhibitors, cell-based (AID 1583). The note with it: polyglutamine-induced caspase-3 activation, cell assay; stronger effect = higher value;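 tested at 10 µM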.
Assay [13] is described as follows: suppressors of polyQ aggregation in yeast, 75Q-TubU reporter (AID 1593). The note with it: Yeast 75Q polyglutamine aggregation reporter.
A short description of assay [14]: rescue of polyQ-huntingtin neuronal dysfunction in worms, whole organism, C. elegans mechanosensory neurons, N-terminal huntingtin (AID 1599). The note with it: touch response, stronger effect = higher value.
A short description of assay [15]: inhibitors of mitochondrial cytochrome c release, biochemical, purified mitochondria (AID 1603).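 Note: mouse liver mitochondria challenged with calcium chloride; signal normalized to the plate average as 100%.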 The note with it: stronger effect = lower value.
Assay [16] in a line: inhibitors of polyQ protein aggregation (AID 1604). The note with it: polyglutamine-induced protein aggregation inhibition assay; stronger effect = higher value; tested at 2.5 µM.
Assay [17] in a line: enhancers of glutamate uptake in motor neurons, MN-1 cell line (AID 1612).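 Note: tested at 1 µM final; 0% = mean of DMSO vehicle wells on each plate; positive means more glutamate uptake than control and negative means less.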 The note with it: MN-1 motor neuron cells, stronger effect = higher value.
The nature of assay [18]: suppressors of polyglutamine aggregation in yeast, 75Q-TubH (AID 1616). The note with it: S. cerevisiae 75Q-TubH polyglutamine aggregation suppression; stronger effect = higher value.
Where [19] appears, read: stronger effect = lower value, cell number ratio, induced over uninduced.
The mark [20] stands for this setting: measured here: relative caspase fold change +Dox/-Dox.
Setting [21] is: measured here: total cells with miR-34 induction, stronger effect = lower value.
Setting [22] is: measured here: total cells without miR-34 induction.

Chain of Mitogen-activated protein kinase 7 (Homo sapiens) (Q13164 whole entry, looked up, the tested form may be a part): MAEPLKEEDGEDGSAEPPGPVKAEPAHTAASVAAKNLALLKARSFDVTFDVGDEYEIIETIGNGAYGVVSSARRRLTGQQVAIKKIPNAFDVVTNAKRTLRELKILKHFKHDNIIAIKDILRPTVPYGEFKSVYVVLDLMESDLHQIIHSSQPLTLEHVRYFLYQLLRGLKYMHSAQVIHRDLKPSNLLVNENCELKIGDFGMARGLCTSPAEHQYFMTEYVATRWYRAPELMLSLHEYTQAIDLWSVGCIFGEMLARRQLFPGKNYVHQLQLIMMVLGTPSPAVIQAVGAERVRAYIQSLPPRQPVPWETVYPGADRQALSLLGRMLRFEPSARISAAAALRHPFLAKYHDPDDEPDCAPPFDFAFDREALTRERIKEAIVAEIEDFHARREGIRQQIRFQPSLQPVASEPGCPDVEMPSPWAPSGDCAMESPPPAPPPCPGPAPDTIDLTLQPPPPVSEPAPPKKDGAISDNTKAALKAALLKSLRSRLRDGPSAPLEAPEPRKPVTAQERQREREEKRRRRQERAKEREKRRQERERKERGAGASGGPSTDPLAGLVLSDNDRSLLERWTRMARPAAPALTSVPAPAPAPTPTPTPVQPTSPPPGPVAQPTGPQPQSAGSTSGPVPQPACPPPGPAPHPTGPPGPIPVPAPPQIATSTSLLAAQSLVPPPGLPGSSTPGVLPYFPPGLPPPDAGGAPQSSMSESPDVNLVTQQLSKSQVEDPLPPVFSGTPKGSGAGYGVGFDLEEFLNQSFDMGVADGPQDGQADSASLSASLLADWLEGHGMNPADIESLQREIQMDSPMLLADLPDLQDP
Chain of 6-phosphogluconate dehydrogenase, decarboxylating (Homo sapiens) (P52209 whole entry, looked up): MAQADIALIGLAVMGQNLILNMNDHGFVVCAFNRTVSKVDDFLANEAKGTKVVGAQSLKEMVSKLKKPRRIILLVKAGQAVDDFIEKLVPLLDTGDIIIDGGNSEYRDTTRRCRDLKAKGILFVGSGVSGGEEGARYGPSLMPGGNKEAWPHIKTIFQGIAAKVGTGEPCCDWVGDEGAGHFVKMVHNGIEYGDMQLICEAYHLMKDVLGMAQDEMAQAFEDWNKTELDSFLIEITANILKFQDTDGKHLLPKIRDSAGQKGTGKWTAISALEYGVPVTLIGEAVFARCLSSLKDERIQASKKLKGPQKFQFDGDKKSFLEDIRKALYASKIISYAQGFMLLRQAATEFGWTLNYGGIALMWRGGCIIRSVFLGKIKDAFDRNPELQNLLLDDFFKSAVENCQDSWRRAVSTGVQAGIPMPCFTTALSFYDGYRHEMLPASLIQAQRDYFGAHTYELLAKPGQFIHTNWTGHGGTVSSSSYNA
Chain of NAD(+) hydrolase SARM1 (Homo sapiens) (Q6SZW1 whole entry, looked up, the tested form may be a part): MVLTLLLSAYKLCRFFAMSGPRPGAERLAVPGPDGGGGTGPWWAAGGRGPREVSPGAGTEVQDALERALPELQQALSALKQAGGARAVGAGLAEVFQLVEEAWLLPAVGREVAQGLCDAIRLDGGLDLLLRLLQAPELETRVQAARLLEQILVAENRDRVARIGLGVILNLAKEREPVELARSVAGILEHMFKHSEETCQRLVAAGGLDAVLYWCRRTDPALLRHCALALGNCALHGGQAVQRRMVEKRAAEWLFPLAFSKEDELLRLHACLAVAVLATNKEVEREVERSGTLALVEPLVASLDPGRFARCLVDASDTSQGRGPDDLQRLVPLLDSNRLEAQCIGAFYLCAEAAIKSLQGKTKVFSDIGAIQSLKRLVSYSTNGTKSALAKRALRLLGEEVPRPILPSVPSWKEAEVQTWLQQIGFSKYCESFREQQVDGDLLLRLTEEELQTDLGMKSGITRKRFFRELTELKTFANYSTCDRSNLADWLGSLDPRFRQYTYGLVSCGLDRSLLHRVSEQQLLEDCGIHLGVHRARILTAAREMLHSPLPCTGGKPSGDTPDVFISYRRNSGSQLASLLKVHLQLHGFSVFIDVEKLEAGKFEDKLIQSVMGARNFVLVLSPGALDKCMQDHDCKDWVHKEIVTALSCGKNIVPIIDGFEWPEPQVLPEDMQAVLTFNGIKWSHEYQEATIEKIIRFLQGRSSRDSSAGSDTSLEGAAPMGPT

Take `CCC(=O)NCC[C@@H]1CCc2ccc3c(c21)CCO3`: the parasite load remaining in assay [1] is 159% (inactive) and -0.665% (active). In assay [1], the viability was 88.5% and 95.2%. Further, the inhibition in [2] is 11.8% (inactive). The compound was classed as inactive in [3]. In addition, the figures for the fold change in assay [4] (setting [19]) and in assay [4] (setting [20]) were 0.882 (inactive) and 7.18, respectively. The figures for the cell count in assay [4] (setting [21]) and in [4] (setting [22]) were 11800 and 13400, respectively. Besides, the remaining NAD in assay [5] is 10 nM (inactive). For the same compound, in assay [6], the luciferase signal is 72 AU (inactive).

For `COc1cc([C@@H]2c3cc4c(cc3[C@H](O)[C@H]3COC(=O)[C@@H]23)OCO4)cc(OC)c1OC`, the inhibition in assay [2] is 1.7% (inactive). In assay [3], the AC50 was 235 nM (active). The luciferase signal in assay [6] is 76 AU (inactive).

Consider `COc1cc(NS(C)(=O)=O)ccc1Nc1c2ccccc2nc2ccccc12`, for which the inhibition is -14.7% (inactive) in assay [2]; 66.6% (inactive) and -15.7% (inactive) in assay [8] (at 0.5 µM, stronger effect = higher value); -8.73% and -9.94% in [8] (measured here: combination with BGB IC20, at 0.005 µM); -5.2% and -25.6% in assay [8] (measured here: combination with BGB IC40, at 0.005 µM); -1.49% and -18.2% in assay [8] (measured here: combination with BGB IC40, at 0.05 µM); 79.4% and -1.04% in assay [8] (measured here: combination with cisplatin, at 0.5 µM, stronger effect = higher value). Further, the inhibition was 41.8% and 26.1% in assay [8] (measured here: combination with cisplatin, at 5 µM, stronger effect = higher value); 88.5% and 63.3% in assay [9] (BGB combo, at 5 µM); 50.8% (inactive) and 41.9% (inactive) in assay [9] (at 0.5 µM); 68.8% and 65.8% in assay [9] (cisplatin combo, at 5 µM); 51.3% and 43.7% in assay [9] (measured here: with BGB IC20 combination, at 0.5 µM); 45.8% and 24% in [9] (measured here: with cisplatin IC20 combination, at 0.5 µM). Further, the inhibition in assay [9] (single agent, at 5 µM) is 88.6% and 78.5%; in assay [10] (BGB IC20 combo, at 0.005 µM) it was -6.17% and -3.09%; in assay [10] (BGB IC40 combo, at 0.005 µM) it was 3.68% and -48.5%; in assay [10] (BGB IC40 combo, at 0.05 µM) it was 39.5% and 18.4%; in assay [10] (at 0.5 µM), -24.7% (inactive) and -27.8% (inactive); in [10] (cisplatin combo, at 0.05 µM), 39.5% and 15.2%. Also, the inhibition was -38.9% and -24.5% in [10] (cisplatin combo, at 0.5 µM); -5% and -33% in assay [10] (cisplatin combo, at 5 µM); 3.59% and -0.607% in [10] (measured here: 5 uM single agent, at 5 µM); 17.3% (inactive) and 24.9% (inactive) in [11] (at 0.5 µM); 3.95% and 14.9% in assay [11] (measured here: with BGB IC20, at 0.5 µM); 82.3% and 79.8% in assay [11] (measured here: with BGB IC20, at 5 µM). Also, the inhibition in assay [11] (measured here: with cisplatin IC20, at 0.5 µM) is 25% and 29.1%; in assay [11] (measured here: with cisplatin IC20, at 5 µM), 87.8% and 84.6%; in assay [11] (single agent, at 5 µM), 91% and 89.1%. For the same compound, the fold change in assay [4] (setting [19]) is 0.846 (inactive); in [4] (setting [20]) it was 1.94. Moreover, the cell count in assay [4] (setting [21]) came out at 867; in [4] (setting [22]), 1020. In addition, the remaining NAD in assay [5] was 10 nM (inactive). The luciferase signal in assay [6] was 52 AU (inactive). In assay [7], the z-score was -1.31 (inactive).

For `COc1c(O)cc2c(c1O)[C@@H]1O[C@H](CO)[C@@H](O)[C@H](O)[C@H]1OC2=O`, the inhibition in assay [2] is 2.56% (inactive). In assay [3], the outcome was inactive. For the same compound, the luciferase signal in assay [6] was 48 AU (inactive).

As to `O=C(O)c1c2ccccc2cc2ccccc12`, the inhibition in assay [12] is -6.04%; in assay [2], -1.37% (inactive). The score in assay [13] turned out to be 0.43. Besides, the rescue above control in assay [14] was determined as 12.4. Further, the cytochrome c release ratio in assay [15] is 0.85. In assay [16], this compound came in with an inhibition of aggregation of 33.3%. Further, the glutamate uptake change in assay [17] was 11%. In [18], this compound displayed an aggregation suppression score of 0.249. The fold change was 0.92 (inactive) in assay [4] (setting [19]) and 0.787 in [4] (setting [20]). For the same compound, the cell count worked out at 9100 in [4] (setting [21]) and 9890 in assay [4] (setting [22]). Further, in assay [6], the luciferase signal was 56 AU (inactive). The z-score in assay [7] is 0.475 (inactive).

For `CCCn1c(=O)c2[nH]c(C3CCCC3)nc2n(CCC)c1=O`, the inhibition is 8.56% in assay [12] and 11.4% (inactive) in assay [2]. The score in assay [13] worked out at 1.24. In [14], this compound returned a rescue above control of 18.1. Moreover, in assay [15], the cytochrome c release ratio turned out to be 0.92. The compound also showed an inhibition of aggregation in [16] of 1.59%. In assay [17], the glutamate uptake change is -12.9%. The same compound yielded an aggregation suppression score in assay [18] of 1.32. Also, the fold change in assay [4] (setting [19]) was 1.02 (inactive) and 0.942 (inactive); in [4] (setting [20]) it was 1.07 and 0.717. For the same compound, the cell count in assay [4] (setting [21]) is 7850 and 7600; in assay [4] (setting [22]), 7700 and 8070. Besides, in assay [7], the z-score is 1.02 (inactive) and 0.16 (inactive).

Usually viability stands for the share of living cells, or the viability signal relative to a control. What is called inhibition is the drop in the measured response relative to a control, in per cent. One may read the AC50 as the midpoint of the concentration-response curve, whichever way the signal moves.

The values above are taken from PubChem BioAssay.
